Assay results as given in PubChem BioAssay.

What follows are molecules tested on XIP peptide (Xip251-270) (assay: small-molecule binders of XIP peptide, primary screen, biochemical, small-molecule microarray, fluorescence 635/667 nm, 0.5 µg/mL protein (AID 1183)). Details: small-molecule microarray binding, fluorescence 635 nm; higher = more signal.

Row | Compound | composite z-score
1 | COc1ccc(O[C@H]2C=C[C@@H](c3ccccc3)O[C@@H]2CON=C2[C@H]3CCn4c(=O)n(-c5ccccc5)c(=O)n4[C@H]3[C@H](O)[C@@H]3O[C@H]23)cc1 | 0.742
2 | C[C@@H](c1ccccc1)N1C(=O)[C@H]2[C@H]3[C@H](O)[C@H](O)CC(=NOCc4ccccc4)[C@H]3CC[C@H]2C1=O | 0.548
3 | O=C1C[C@@H](O)[C@@H](O)[C@@H]2[C@@H]3C(=O)N(c4cccc(Oc5ccccc5)c4)C(=O)[C@@H]3CC[C@H]12 | 0.111
4 | O=c1n(Cc2cc3c(cc2Cl)OCO3)c(=O)n2n1CC[C@@H]1C(=NOCc3ccccc3)[C@H]3O[C@H]3[C@@H](O)[C@@H]12 | -0.0262
5 | COC(=O)CC=C[C@@H](C)[C@@H](C=NO[C@H](C)c1cn([C@@H]2COC[C@H]2O)nn1)NS(=O)(=O)c1ccc(C)cc1 | 0.486
6 | CCOC(=O)[C@H](CC(C)C)NC(=O)CCC1CC(OC(=O)NCc2cccc3ccccc23)CC2(CCCC(COC(=O)NCCOC)O2)O1 (stereo not given in full) | 0.446
7 | CON=Cc1ccc(C(=O)N2[C@H](c3ccc(C)cc3)[C@@H](C)CC[C@H]2C(=O)OC)cc1 | 0.488
8 | CO[C@H]1COC(=O)[C@H](C)NC(=O)CC=C[C@@H](C)[C@H](OC)COC(=O)[C@@H](OCc2ccccc2)C=C[C@@H]1C | -0.54
9 | C#CCCCON=C1[C@H]2CCn3c(=O)n(-c4ccccc4)c(=O)n3[C@H]2[C@H](O)[C@@H]2O[C@H]12 | 0.193
10 | CCOC(=O)[C@H](CC(C)C)NC(=O)CCC1CC(OC(=O)NCCc2ccc(F)cc2)CC2(CCCC(COC(=O)NCC3CCCCC3)O2)O1 (stereo not given in full) | 0.437
